Results filed as inconclusive are left out. The source made the active and inactive calls. Calls come from the whole dose curve; as a rule, active = well fitted inhibition curve with a large enough effect; inconclusive = small, poorly fitted or top-dose-only effect; inactive = no such curve, though single readings can be large or run the other way.
Test: InCell qHTS Assay for Inhibitors of the mTORC1 Signaling Pathway in MEF (Tsc2-/-, p53-/-) Cells: Hit Validation;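 note: phospho-S6 Ser235/236 signal normalized to propidium iodide cell count per well; nearly all actives have a fitted effect of over 75% in size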
Conditions: phospho-rpS6 immunofluorescence, 24 h; activity change, negative = inhibition: at 38.3 µM (top of the series)
Potency is the fitted concentration of half-maximal effect.

Activity change, negative = inhibition, -100%:
COc1ccc(Oc2nc3c(C)cccn3c(=O)c2/C=C(\C#N)c2nc3ccccc3[nH]2)cc1
COc1ccc(-n2ncc3c(NCCCOC(C)C)ncnc32)cc1
COc1cccc(/C=C(\C#N)c2nc3ccc(C)cc3[nH]2)c1
CCc1cnc2c(c1SCC(=O)NCc1ccc(F)cc1)c(=O)n(C)c(=O)n2C
COC(=O)c1cc2sc(C)cc2n1Cc1ccccc1
Oc1ccccc1Nc1nc(-c2ccccc2)c2cc(Cl)ccc2n1
CCCCN(CC)CCNC(=O)C1CCN(c2nnc(C)c3c(C)n(-c4ccc(C)cc4)nc23)CC1
COc1ccc(Cn2c(C(=O)O)c(CNCc3ccccc3F)c3ccc(OC)cc32)cc1
COc1ccc(N2CCN(C(=O)C3CCN(Cc4nc(-c5ccc(Cl)cc5)oc4C)CC3)CC2)cc1
O=C(CC(NCc1cccnc1)C(=O)O)Nc1ccc(O)cc1 (configuration not stated)
CCCN1CCN(c2ncnc3sc(C(=O)Nc4ccc(OC(F)(F)F)cc4)c(C)c23)CC1
COc1ccc(Cl)cc1NC(=O)CSc1nc(-c2ccco2)cc(C(F)(F)F)n1
Cc1cc(NCc2ccc(Cl)cc2)n2cnnc2n1
O=C(CN(CCc1ccccc1)S(=O)(=O)c1ccccc1)NCc1ccc(Cl)cc1
Cc1cccc(OCc2ccc(-c3nc(C#N)c(NCCN(C)C)o3)o2)c1
CCOc1ccc(/C=C/c2nc(C#N)c(NCc3ccccc3)o2)cc1
CCOC(=O)N1CCN(Cc2nc3cc(NC(=O)c4ccccc4OC)ccc3n2C(C)C)CC1
COc1ccc(OCC(=O)NCc2ccc3c(c2)CCN3C(=O)c2ccccc2)cc1
COc1ccc(NC(=O)CSc2nc3ccccc3nc2N2CCC(C)CC2)cc1
CCCn1c2ccc(C)cc2c2nnc(SCCN3CCCCC3)nc21
Cc1ccc(-c2nnc(Nc3ccc(O)cc3)c3ccccc23)cc1S(=O)(=O)N1CCCCC1
Cc1ccc(NC(=O)COc2ccc(-c3nn(C)c(=O)c4ccccc34)cc2)c(C)c1
COc1ccc(N2CCN(C(=O)C(C)n3nc(C)c4sc5ccccc5c4c3=O)CC2)cc1 (configuration not stated)

Activity change, negative = inhibition, -29.6%:
Cc1oc2ccc(O)c(CN3CCCC(C)C3)c2c1C(=O)Nc1ccccc1 (configuration not stated)

Activity change, negative = inhibition, 1.72%:
O=C(CC1(O)C(=O)N(CCc2ccccc2)c2ccc(Br)cc21)c1ccccc1O (configuration not stated)

Activity change, negative = inhibition, -3.12%:
Cc1c(Cl)ccc2sc(NC(=O)c3ccc(S(=O)(=O)N4CCCc5ccccc54)cc3)nc12

Activity change, negative = inhibition, -28.2%:
CCCCN1C(=O)C(O)(CC(=O)c2ccc(C(C)(C)C)cc2)c2ccccc21 (configuration not stated)

Potency, active:
COc1ccc(Cl)cc1NC(=O)CCCS(=O)(=O)c1nc(-c2ccc(OC)c(OC)c2)cc(C(F)(F)F)n1 14.7 µM
CCOCc1cc(CN2CCN(c3ccccc3OC)CC2)c(O)c2ncccc12 2.07 µM
C=CCc1c(C)nc2nc(SCC(=O)Nc3ccc(C)c(C)c3)nn2c1C 9.27 µM
CCS(=O)(=O)c1ncc(Cl)c(C(=O)NCc2ccc(OC)cc2)n1 4.65 µM
Cc1cccc(N2CCN(c3ncnc4c3nc3n4CCCCC3)CC2C)c1 (configuration not stated) 5.85 µM
Cc1cccc(CS(=O)(=O)c2ncc(Cl)c(C(=O)Nc3nnc(C(C)C)s3)n2)c1 13.1 µM
CCOC(=O)c1ccc(NC(=O)c2nc(S(=O)(=O)Cc3ccccc3)ncc2Cl)cc1 4.14 µM
CCNC(=O)c1c(NC(=O)c2nc(S(=O)(=O)CC)ncc2Cl)sc2c1CCCC2 2.07 µM
CC(=O)C1=C(c2ccc(Cl)c(Cl)c2)N(C(C)=O)n2c(C)nnc2S1 7.36 µM
CS(=O)(=O)c1ncc(Cl)c(C(=O)N(Cc2ccc(Cl)cc2)Cc2ccco2)n1 3.29 µM

Reference: PubChem BioAssay AID651791 (National Center for Advancing Translational Sciences (NCATS), 2012)
